In PubChem BioAssay (Tox21):
Where “and” joins values, the source holds several entries; their conditions need not be identical. Equal values may be shown once. Results filed as inconclusive are left out. Where a call stands in place of a potency, no number is given. Calls of active or inactive are those of the source. Unless noted, the call rests on the fitted dose curve; in most records, active means well fitted curve in the direction sought with a large enough effect in the repeat runs; inconclusive means weak or mixed curves; inactive means no such curve, though single readings can be large; an effect the other way counts as inactive or inconclusive.

Target: Androgen receptor (Homo sapiens) (UniProt P10275)
Sequence (P10275 whole entry, looked up): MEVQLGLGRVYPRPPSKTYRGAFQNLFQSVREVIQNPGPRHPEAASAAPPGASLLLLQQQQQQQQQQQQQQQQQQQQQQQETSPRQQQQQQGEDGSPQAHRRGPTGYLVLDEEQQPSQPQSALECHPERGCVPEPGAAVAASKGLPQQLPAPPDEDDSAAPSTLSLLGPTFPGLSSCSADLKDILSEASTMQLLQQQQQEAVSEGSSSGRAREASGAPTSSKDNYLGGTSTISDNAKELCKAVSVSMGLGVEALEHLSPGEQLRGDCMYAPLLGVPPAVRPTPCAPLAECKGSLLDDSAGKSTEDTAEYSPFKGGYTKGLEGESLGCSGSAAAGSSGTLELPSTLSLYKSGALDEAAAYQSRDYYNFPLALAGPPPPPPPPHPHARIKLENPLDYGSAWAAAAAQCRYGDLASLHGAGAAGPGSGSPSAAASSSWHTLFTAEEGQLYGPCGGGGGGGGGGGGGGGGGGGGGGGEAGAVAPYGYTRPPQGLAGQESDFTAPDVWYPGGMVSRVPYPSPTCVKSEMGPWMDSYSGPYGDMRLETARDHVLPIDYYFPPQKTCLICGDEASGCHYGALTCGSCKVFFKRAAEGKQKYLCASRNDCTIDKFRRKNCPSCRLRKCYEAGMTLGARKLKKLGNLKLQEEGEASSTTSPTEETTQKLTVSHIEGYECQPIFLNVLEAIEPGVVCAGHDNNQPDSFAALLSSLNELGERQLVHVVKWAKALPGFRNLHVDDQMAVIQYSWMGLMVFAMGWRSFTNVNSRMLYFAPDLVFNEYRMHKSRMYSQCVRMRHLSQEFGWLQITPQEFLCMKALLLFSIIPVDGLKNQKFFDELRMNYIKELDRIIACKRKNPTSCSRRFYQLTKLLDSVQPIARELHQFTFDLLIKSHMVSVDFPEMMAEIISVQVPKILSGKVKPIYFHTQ
Assay: qHTS assay to identify small molecule antagonists of the androgen receptor (AR) signaling pathway using the MDA cell line in the presence of 0.5 nM R1881 (AID 1259243); further: nearly all actives have a fitted effect of over 50% in size
Conditions: MDA-kb2 MMTV-luciferase, R1881 0.5 nM, 16 h; series mostly up to 92.4 µM
Outline: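 Stably transfected MDA-kb2 cells express luciferase from an MMTV promoter bearing both AR and GR response elements. Compounds plus 0.5 nM R1881 (final) were incubated 16 hr at 37C without CO2, then luminescence measured.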

Q: Which Potency does the source give for `CC(C)(Oc1ccc(C2CC2(Cl)Cl)cc1)C(=O)O` (stereo not drawn) here?
A: inactive

Q: With `CC(C)[C@@H]1CC[C@@H](C)C[C@H]1O` as the compound, how does the Potency read?
A: inactive

Q: With `Cc1cc(=O)n(-c2ccccc2)n1C` as the compound, how does the Potency read?
A: inactive

Q: With `CCCCC(CC)COC(=O)/C=C/c1ccc(OC)cc1` (stereo not drawn) as the compound, how does the Potency read?
A: inactive

Q: With `CCCN(CCC)S(=O)(=O)c1ccc(C(=O)O)cc1` as the compound, how does the Potency read?
A: inactive

Q: For `Cc1ccc(O)cc1`, which Potency is on record?
A: inactive

Q: For `C1N2CN3CN1CN(C2)C3`, which Potency is on record?
A: inactive

Q: For `O=C(c1ccccc1)c1ccccc1`, which Potency is on record?
A: inactive

Q: For `Cc1ccc(C)c(OCCCC(C)(C)C(=O)O)c1`, which Potency is on record?
A: inactive

Q: With `Oc1ccc(/C=C/c2cc(O)cc(O)c2)cc1` as the compound, how does the Potency read?
A: inactive

Target: Estrogen receptor (Homo sapiens) (UniProt P03372)
Sequence (P03372 whole entry, looked up): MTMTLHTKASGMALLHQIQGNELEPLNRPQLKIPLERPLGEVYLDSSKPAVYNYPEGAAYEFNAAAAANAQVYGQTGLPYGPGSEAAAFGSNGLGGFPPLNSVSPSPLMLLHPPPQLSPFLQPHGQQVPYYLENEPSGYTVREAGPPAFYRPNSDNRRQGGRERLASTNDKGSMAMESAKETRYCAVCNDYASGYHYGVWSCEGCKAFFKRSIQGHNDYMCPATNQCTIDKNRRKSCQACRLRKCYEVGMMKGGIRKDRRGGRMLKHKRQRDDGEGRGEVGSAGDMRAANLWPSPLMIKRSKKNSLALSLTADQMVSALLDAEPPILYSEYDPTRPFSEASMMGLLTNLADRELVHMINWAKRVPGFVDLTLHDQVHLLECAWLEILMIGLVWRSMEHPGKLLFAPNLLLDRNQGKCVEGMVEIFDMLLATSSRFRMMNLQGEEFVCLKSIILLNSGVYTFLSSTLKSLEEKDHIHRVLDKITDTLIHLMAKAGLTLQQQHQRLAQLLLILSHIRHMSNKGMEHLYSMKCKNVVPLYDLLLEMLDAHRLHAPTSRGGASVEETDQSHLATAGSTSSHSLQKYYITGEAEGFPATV
Assay: qHTS assay to identify small molecule antagonists of the estrogen receptor alpha (ER-alpha) signaling pathway using the BG1 cell line in the presence of 0.1 nM 17-beta-estradiol (AID 1259244); further: nearly all actives have a fitted effect of over 50% in size
Conditions: VM7Luc4E2 (BG1) ERE-luciferase, antagonist mode, 0.1 nM E2, 22 h; series mostly up to 92.4 µM
Outline: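 Antagonist mode: compounds in DMSO are pinned onto VM7Luc4E2 reporter cells, 0.1 nM final 17beta-estradiol is added, and after 22 h at 37C luciferase luminescence is measured with ONE-Glo.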

Q: With `Cc1noc(NS(=O)(=O)c2ccc(N)cc2)c1C` as the compound, how does the Potency read?
A: inactive

Q: For `CC(C)(Oc1ccc(C2CC2(Cl)Cl)cc1)C(=O)O` (stereo not drawn), which Potency is on record?
A: inactive

Q: With `CCCC(CCC)C(=O)O` as the compound, how does the Potency read?
A: inactive

Q: With `OC(Cn1cncn1)(Cn1cncn1)c1ccc(F)cc1F` as the compound, how does the Potency read?
A: inactive

Q: Which Potency does the source give for `CCCCC1C(=O)N(c2ccccc2)N(c2ccccc2)C1=O` here?
A: inactive

Q: With `O=c1cc[nH]c(=S)[nH]1` as the compound, how does the Potency read?
A: inactive

Q: Which Potency does the source give for `Cc1cc(=O)n(-c2ccccc2)n1C` here?
A: inactive

Q: For `NC(=O)c1ccccc1O`, which Potency is on record?
A: inactive

Q: With `NNC(=O)c1ccncc1` as the compound, how does the Potency read?
A: inactive

Q: For `CCCNC(=O)NS(=O)(=O)c1ccc(Cl)cc1`, which Potency is on record?
A: inactive

Q: Which Potency does the source give for `NC(N)=O` here?
A: inactive

Q: With `CCCC(O)C(CC)CO` (stereo not drawn) as the compound, how does the Potency read?
A: inactive

Q: Which Potency does the source give for `CCCCC(CC)COC(=O)/C=C/c1ccc(OC)cc1` (stereo not drawn) here?
A: inactive

Q: For `NS(=O)(=O)c1cc(C(=O)O)c(NCc2ccco2)cc1Cl`, which Potency is on record?
A: inactive

Q: Which Potency does the source give for `Nc1ccc(C(=O)O)cc1` here?
A: inactive

Q: Which Potency does the source give for `O=C(O)CCCCC(=O)O` here?
A: inactive

Q: Which Potency does the source give for `NC(N)=NC(=O)c1nc(Cl)c(N)nc1N` here?
A: inactive

Q: Which Potency does the source give for `NC(=O)c1cnccn1` here?
A: inactive

Q: With `C[C@]12C=CC(=O)C=C1CC[C@@H]1[C@@H]2[C@@H](O)C[C@@]2(C)[C@H]1CC[C@]2(O)C(=O)CO` as the compound, how does the Potency read?
A: inactive

Q: Which Potency does the source give for `Nc1ccn([C@H]2CC[C@@H](CO)O2)c(=O)n1` here?
A: inactive

Q: Which Potency does the source give for `CC1(C)[C@@H]2CC[C@@]1(C)C(=O)C2` here?
A: inactive

Q: Which Potency does the source give for `Nc1ccc(O)c(C(=O)O)c1` here?
A: inactive

Q: With `COc1ccc2[nH]cc(CCNC(C)=O)c2c1` as the compound, how does the Potency read?
A: inactive

Q: Which Potency does the source give for `Cc1ccc(S(=O)(=O)NC(=O)NN2CCCCCC2)cc1` here?
A: inactive

Q: For `Cc1ccc(C)c(OCCCC(C)(C)C(=O)O)c1`, which Potency is on record?
A: inactive

Q: With `Nc1ccc(S(=O)(=O)c2ccc(N)cc2)cc1` as the compound, how does the Potency read?
A: inactive

Q: Which Potency does the source give for `Oc1ccc(/C=C/c2cc(O)cc(O)c2)cc1` here?
A: inactive

Q: Which Potency does the source give for `CC(=O)Nc1nnc(S(N)(=O)=O)s1` here?
A: inactive

Q: For `CC(=O)NS(=O)(=O)c1ccc(N)cc1`, which Potency is on record?
A: inactive

Q: For `Cn1cc[nH]c1=S`, which Potency is on record?
A: inactive

Q: Which Potency does the source give for `O=c1ccc2ccccc2o1` here?
A: inactive

System: not listed separately
Assay: qHTS assay to identify small molecule phospholipidosis (PLD) inducers (AID 1259344; active means well fitted curve in the direction sought with a large enough effect; an effect the other way counts as inactive or inconclusive)
Conditions: HepG2 phospholipidosis, LipidTOX Red imaging, 24 h; series mostly up to 38.3 µM
Outline: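 Cells (HepG2, 900 per well) attach for 4 h, receive LipidTOX Red and compound together, incubate 24 h at 37 C, are fixed 30 min with paraformaldehyde/Hoechst, then imaged at one site per well.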

Q: With `Cc1noc(NS(=O)(=O)c2ccc(N)cc2)c1C` as the compound, how does the outcome read?
A: inactive

Q: Which outcome does the source give for `CC(C)(Oc1ccc(C2CC2(Cl)Cl)cc1)C(=O)O` (stereo not drawn) here?
A: inactive

Q: Which outcome does the source give for `CCCC(CCC)C(=O)O` here?
A: inactive

Q: For `OC(Cn1cncn1)(Cn1cncn1)c1ccc(F)cc1F`, which outcome is on record?
A: inactive

Q: Which outcome does the source give for `CCCCC1C(=O)N(c2ccccc2)N(c2ccccc2)C1=O` here?
A: inactive

Q: Which outcome does the source give for `O=c1cc[nH]c(=S)[nH]1` here?
A: inactive

Q: Which outcome does the source give for `CC(C)[C@@H]1CC[C@@H](C)C[C@H]1O` here?
A: inactive

Q: With `Cc1cc(=O)n(-c2ccccc2)n1C` as the compound, how does the outcome read?
A: inactive

Q: For `NC(=O)c1ccccc1O`, which outcome is on record?
A: inactive

Q: With `NNC(=O)c1ccncc1` as the compound, how does the outcome read?
A: inactive

Q: With `CCCNC(=O)NS(=O)(=O)c1ccc(Cl)cc1` as the compound, how does the outcome read?
A: inactive

Q: Which outcome does the source give for `NC(N)=O` here?
A: inactive

Q: For `CCCC(O)C(CC)CO` (stereo not drawn), which outcome is on record?
A: inactive

Q: With `CCCCC(CC)COC(=O)/C=C/c1ccc(OC)cc1` (stereo not drawn) as the compound, how does the outcome read?
A: inactive

Q: With `NS(=O)(=O)c1cc(C(=O)O)c(NCc2ccco2)cc1Cl` as the compound, how does the outcome read?
A: inactive

Q: For `Nc1ccc(C(=O)O)cc1`, which outcome is on record?
A: inactive

Q: With `O=C(O)CCCCC(=O)O` as the compound, how does the outcome read?
A: inactive

Q: With `CCCN(CCC)S(=O)(=O)c1ccc(C(=O)O)cc1` as the compound, how does the outcome read?
A: inactive

Q: With `NC(N)=NC(=O)c1nc(Cl)c(N)nc1N` as the compound, how does the outcome read?
A: inactive

Q: With `Cc1ccc(O)cc1` as the compound, how does the outcome read?
A: inactive

Q: Which outcome does the source give for `NC(=O)c1cnccn1` here?
A: inactive

Q: With `C1N2CN3CN1CN(C2)C3` as the compound, how does the outcome read?
A: inactive

Q: With `C[C@]12C=CC(=O)C=C1CC[C@@H]1[C@@H]2[C@@H](O)C[C@@]2(C)[C@H]1CC[C@]2(O)C(=O)CO` as the compound, how does the outcome read?
A: inactive

Q: With `Nc1ccn([C@H]2CC[C@@H](CO)O2)c(=O)n1` as the compound, how does the outcome read?
A: inactive

Q: For `CC1(C)[C@@H]2CC[C@@]1(C)C(=O)C2`, which outcome is on record?
A: inactive

Q: For `O=C(c1ccccc1)c1ccccc1`, which outcome is on record?
A: inactive

Q: For `Nc1ccc(O)c(C(=O)O)c1`, which outcome is on record?
A: inactive

Q: With `COc1ccc2[nH]cc(CCNC(C)=O)c2c1` as the compound, how does the outcome read?
A: inactive

Q: With `Cc1ccc(S(=O)(=O)NC(=O)NN2CCCCCC2)cc1` as the compound, how does the outcome read?
A: inactive

Q: Which outcome does the source give for `Cc1ccc(C)c(OCCCC(C)(C)C(=O)O)c1` here?
A: inactive

Q: Which outcome does the source give for `Nc1ccc(S(=O)(=O)c2ccc(N)cc2)cc1` here?
A: inactive

Q: For `Oc1ccc(/C=C/c2cc(O)cc(O)c2)cc1`, which outcome is on record?
A: inactive

Q: For `CC(=O)Nc1nnc(S(N)(=O)=O)s1`, which outcome is on record?
A: inactive

Q: Which outcome does the source give for `CC(=O)NS(=O)(=O)c1ccc(N)cc1` here?
A: inactive

Q: Which outcome does the source give for `Cn1cc[nH]c1=S` here?
A: inactive

Q: With `O=c1ccc2ccccc2o1` as the compound, how does the outcome read?
A: inactive

System: not listed separately
Assay: qHTS assay to identify small molecule HDAC inhibitors (AID 1259364); further: potency means the concentration at half of the fitted maximal effect;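 further: wild-type HCT-116 cells with endogenous class I/II HDAC activity; nearly all actives have a fitted effect of over 45% in size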
Conditions: HCT-116 HDAC-Glo I/II luminescence, 2 h; series mostly up to 92.4 µM
Outline: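 Cells (HCT-116, wild type) are seeded at 1,500 per well, incubated overnight, treated with compound in DMSO for 2 hr, then developed with HDAC-Glo I/II reagent for 30 min at room temperature.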

Q: Which Potency does the source give for `Cc1noc(NS(=O)(=O)c2ccc(N)cc2)c1C` here?
A: inactive

Q: For `CC(C)(Oc1ccc(C2CC2(Cl)Cl)cc1)C(=O)O` (stereo not drawn), which Potency is on record?
A: inactive

Q: With `CCCC(CCC)C(=O)O` as the compound, how does the Potency read?
A: inactive

Q: For `OC(Cn1cncn1)(Cn1cncn1)c1ccc(F)cc1F`, which Potency is on record?
A: inactive

Q: For `CCCCC1C(=O)N(c2ccccc2)N(c2ccccc2)C1=O`, which Potency is on record?
A: inactive

Q: With `O=c1cc[nH]c(=S)[nH]1` as the compound, how does the Potency read?
A: inactive

Q: Which Potency does the source give for `CC(C)[C@@H]1CC[C@@H](C)C[C@H]1O` here?
A: inactive

Q: With `Cc1cc(=O)n(-c2ccccc2)n1C` as the compound, how does the Potency read?
A: inactive

Q: With `NC(=O)c1ccccc1O` as the compound, how does the Potency read?
A: inactive

Q: With `NNC(=O)c1ccncc1` as the compound, how does the Potency read?
A: inactive

Q: Which Potency does the source give for `CCCNC(=O)NS(=O)(=O)c1ccc(Cl)cc1` here?
A: inactive

Q: For `NC(N)=O`, which Potency is on record?
A: inactive

Q: Which Potency does the source give for `CCCC(O)C(CC)CO` (stereo not drawn) here?
A: inactive

Q: Which Potency does the source give for `CCCCC(CC)COC(=O)/C=C/c1ccc(OC)cc1` (stereo not drawn) here?
A: inactive

Q: Which Potency does the source give for `NS(=O)(=O)c1cc(C(=O)O)c(NCc2ccco2)cc1Cl` here?
A: inactive

Q: For `Nc1ccc(C(=O)O)cc1`, which Potency is on record?
A: inactive

Q: With `O=C(O)CCCCC(=O)O` as the compound, how does the Potency read?
A: inactive

Q: With `CCCN(CCC)S(=O)(=O)c1ccc(C(=O)O)cc1` as the compound, how does the Potency read?
A: inactive

Q: With `NC(N)=NC(=O)c1nc(Cl)c(N)nc1N` as the compound, how does the Potency read?
A: inactive

Q: Which Potency does the source give for `Cc1ccc(O)cc1` here?
A: inactive

Q: With `NC(=O)c1cnccn1` as the compound, how does the Potency read?
A: inactive

Q: With `C1N2CN3CN1CN(C2)C3` as the compound, how does the Potency read?
A: inactive

Q: For `C[C@]12C=CC(=O)C=C1CC[C@@H]1[C@@H]2[C@@H](O)C[C@@]2(C)[C@H]1CC[C@]2(O)C(=O)CO`, which Potency is on record?
A: inactive

Q: Which Potency does the source give for `Nc1ccn([C@H]2CC[C@@H](CO)O2)c(=O)n1` here?
A: inactive

Q: Which Potency does the source give for `CC1(C)[C@@H]2CC[C@@]1(C)C(=O)C2` here?
A: inactive

Q: For `O=C(c1ccccc1)c1ccccc1`, which Potency is on record?
A: inactive

Q: For `Nc1ccc(O)c(C(=O)O)c1`, which Potency is on record?
A: inactive

Q: For `COc1ccc2[nH]cc(CCNC(C)=O)c2c1`, which Potency is on record?
A: inactive

Q: For `Cc1ccc(S(=O)(=O)NC(=O)NN2CCCCCC2)cc1`, which Potency is on record?
A: inactive

Q: For `Cc1ccc(C)c(OCCCC(C)(C)C(=O)O)c1`, which Potency is on record?
A: inactive

Q: For `Nc1ccc(S(=O)(=O)c2ccc(N)cc2)cc1`, which Potency is on record?
A: inactive

Q: For `Oc1ccc(/C=C/c2cc(O)cc(O)c2)cc1`, which Potency is on record?
A: 1.95 µM (active) and 1.22 µM (active) and 2.98 µM (active)

Q: Which Potency does the source give for `CC(=O)Nc1nnc(S(N)(=O)=O)s1` here?
A: inactive

Q: With `CC(=O)NS(=O)(=O)c1ccc(N)cc1` as the compound, how does the Potency read?
A: inactive

Q: Which Potency does the source give for `Cn1cc[nH]c1=S` here?
A: inactive

Q: With `O=c1ccc2ccccc2o1` as the compound, how does the Potency read?
A: inactive
